The list is not random: actives were taken first. Their share in the collection is about 3.8%.
PAFAH1B3 FP inh – PAFAH1B3 enzyme inhibitors, primary screen, biochemical, fluorescence polarization, human; recombinant PAFAH1B3, FP-rhodamine probe; inhibition, % at 3.39 µM; 0.28% of 340,000 active; AID 492972, 2010;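 active = inhibition above the screen-wide average of all tested compounds plus 3 SD, cut at about 25% in these data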
Target sequence (Q15102 whole entry, looked up): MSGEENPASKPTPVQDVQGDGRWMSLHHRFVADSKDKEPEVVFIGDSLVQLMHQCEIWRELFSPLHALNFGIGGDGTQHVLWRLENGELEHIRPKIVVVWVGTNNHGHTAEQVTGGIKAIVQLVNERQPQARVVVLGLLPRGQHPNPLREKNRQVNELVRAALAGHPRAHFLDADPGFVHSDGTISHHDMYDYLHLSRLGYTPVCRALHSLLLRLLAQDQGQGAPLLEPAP
pPAFAH inh – pPAFAH enzyme inhibitors, primary screen, biochemical, fluorescence polarization, human. Platelet-activating factor acetylhydrolase (Homo sapiens), Q13093. recombinant pPAFAH, FP-rhodamine probe fluorescence polarization. inhibition, % at 3.39 µM. 1.5% of 330,000 active;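 active = inhibition above the mean inhibition across the screen plus 3 SD, cut at about 25% in these data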;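 also: inhibitors block binding of the rhodamine activity-based probe so polarization drops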
Pemphigus Ab inh – inhibitors of pemphigus antibody binding to DSG3, primary screen, biochemical, bead-based, flow cytometry, scFv-GFP. DSG3-coupled beads, scFv-anti-DSG3-GFP binding; hits give low values. binding (percent of control), % at 10 µM. 0.48% of 310,000 active;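 active = binding more than 3 SD below its plate's average and above zero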;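 also: hits lower antibody fragment binding to DSG3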
PAFAH1B2 inh – PAFAH1B2 enzyme inhibitors, primary screen, biochemical, fluorescence polarization, human; inhibition, % at 3.39 µM; Platelet-activating factor acetylhydrolase IB subunit alpha2 (Homo sapiens), P68402; recombinant PAFAH1B2, FP-rhodamine activity probe; 1.2% of 340,000 active;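 active = inhibition above the mean of all tested compounds plus 3 SD, cut at about 24% in these data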
Target sequence (P68402 whole entry, looked up): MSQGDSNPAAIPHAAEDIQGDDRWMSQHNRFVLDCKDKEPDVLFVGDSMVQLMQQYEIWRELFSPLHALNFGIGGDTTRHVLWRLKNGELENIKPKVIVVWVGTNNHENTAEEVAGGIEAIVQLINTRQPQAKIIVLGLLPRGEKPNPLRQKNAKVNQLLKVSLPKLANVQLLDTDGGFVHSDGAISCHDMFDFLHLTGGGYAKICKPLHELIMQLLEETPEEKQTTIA
PAFAH2 FP inh – PAFAH2 enzyme inhibitors, primary screen, biochemical, fluorescence polarization, human; 0.99% of 340,000 active; Platelet-activating factor acetylhydrolase 2, cytoplasmic (Homo sapiens), Q99487; inhibition, % at 3.39 µM; recombinant PAFAH2, FP-rhodamine activity probe;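 active = inhibition above the mean over all tested compounds plus 3 SD, cut at about 30% in these data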;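 also: inhibitors block probe labeling of enzyme so polarization drops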
M18AAP inhibitor – PfM18AAP inhibitors, malaria aminopeptidase, primary screen, biochemical, QFRET, recombinant enzyme. M18 aspartyl aminopeptidase (Plasmodium falciparum 3D7). inhibition, % at 7.35 µM. 1.2% of 290,000 active. H-Glu-NHMec fluorogenic cleavage;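 active = inhibition above the campaign mean inhibition over all tested compounds plus 3 SD, cut at about 28% in these data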
Each line names hits and unclear results; the compound was inactive in the other large screens.

Cc1ccc(S(=O)(=O)NCC(=O)OCC(=O)c2cccs2)cc1	Pemphigus Ab inh 43
Cc1ccc(S(=O)(=O)N[C@@H](C)C(=O)N2CCC(C(=O)N[C@@H](Cc3ccccc3)C(=O)O)CC2)cc1	none (no result: Pemphigus Ab inh)
O=C(N/N=C/c1ccc(Cl)cc1)c1ccc2c(c1)OCO2	none
COc1ccc(NC(=O)CN(C)C(=O)c2cccc(S(=O)(=O)Nc3ccc(OC)cc3)c2)cc1	pPAFAH inh 32 (no result: M18AAP inhibitor)
Cc1cc(O)c(-c2cc(C(=O)NCc3ccc4c(c3)OCO4)[nH]n2)cc1C	Pemphigus Ab inh 82.3
COCCNc1nc(N2CCCCC2)c2cnn(C)c2n1	none
CC1=C(SCc2ccccc2)C(=O)c2ccccc2C1=O	PAFAH1B3 FP inh 48.4, PAFAH2 FP inh 45.8 (no result: pPAFAH inh, M18AAP inhibitor)
O=C(CSCc1ccc(F)cc1)NCc1ccc2c(c1)OCO2	none
O=C(N/N=C/c1ccc(OC(=O)c2cccs2)cc1)c1ccccn1	none
Cc1csc(C)[n+]1CC(=O)c1ccccc1	none
CC(C)(C)c1ccc(S(=O)(=O)N(CCCN2CCOCC2)Cc2cccs2)cc1	pPAFAH inh 32.5, PAFAH2 FP inh 29.9
O=C(NC1CCCCC1)c1nn2c(C(F)(F)F)cc(-c3ccco3)nc2c1Br	none
Cc1ccc(-c2cc(C(=O)NCc3ccc4c(c3)OCO4)[nH]n2)c(O)c1C	none
COc1ccc(S(=O)(=O)NC(CC(C)C)C(=O)NC(C)c2cccs2)cc1 (centres undefined)	none (no result: Pemphigus Ab inh, M18AAP inhibitor)
O=S(=O)(Nc1ccccc1-c1ccccc1)c1ccccc1	PAFAH1B2 inh 26 (no result: pPAFAH inh, M18AAP inhibitor)
O=C(Nc1ccc(OC(F)F)cc1)c1cc(S(=O)(=O)N2CCOCC2)ccc1N1CCCC1	none (no result: pPAFAH inh, M18AAP inhibitor)
COc1ccc(NS(=O)(=O)c2cccc(C(=O)NNC(=O)CNC(=O)c3ccccc3)c2)cc1	pPAFAH inh 28
O=C(O)c1cccc(O)c1O	none (no result: M18AAP inhibitor)
CC[C@]12c3[nH]c4cc(CCC(=O)N(C)C)ccc4c3CCN1C(=O)[C@@H](CC(=O)NCc1cccc(C(F)(F)F)c1)C[C@@H]2C(=O)N1CCN(C(=O)c2ccco2)CC1	none (no result: M18AAP inhibitor)
CCOc1cc(/C=C2\SC(=O)N=C2N)ccc1O	none
Cc1ccc(S(=O)(=O)NN=CC=CC=NNS(=O)(=O)c2ccc(C)cc2)cc1	none (no result: PAFAH1B3 FP inh, pPAFAH inh, PAFAH1B2 inh, PAFAH2 FP inh, M18AAP inhibitor)
Cc1cc(NCCCn2ccnc2)n2nc(C)c(-c3ccc(Cl)cc3)c2n1	pPAFAH inh 25
C[C@H](CO)N1C[C@H](C)[C@H](CN(C)C(=O)Nc2ccc(C(F)(F)F)cc2)OCc2cnnn2CCCC1=O	none (no result: PAFAH1B3 FP inh, pPAFAH inh, PAFAH1B2 inh, PAFAH2 FP inh, M18AAP inhibitor)
COc1cc(/C=N/NC(=O)c2cc3c(ccc4ccccc43)o2)cc(OC)c1O	M18AAP inhibitor 31.6
COc1ccc(NS(=O)(=O)c2cccc(C(=O)NNC(=O)c3cccn3C)c2)cc1	pPAFAH inh 34
N#C/C(=C/c1ccc(C(=O)O)cc1)C(=O)Nc1ccccc1	none
CC1(C)Cc2c(sc3ncnc(N)c23)CO1	none
Cc1ccc2oc(-c3ccc(NC(=O)CC(C)C)cc3)nc2c1	Pemphigus Ab inh -15.2
CCOC(=O)Cn1nnnc1C(C(C)C)N(Cc1cccs1)Cc1cc2cc(C)ccc2[nH]c1=O (centres undefined)	M18AAP inhibitor 31.4
CC1CCC(NC(=O)Cn2c(=O)oc3ccccc32)CC1 (centres undefined)	none (no result: Pemphigus Ab inh)
Cc1cc(C)n(-c2cc(-n3nc(C)cc3C)ncn2)n1	none
CC1=C(C)CS(=O)N(S(=O)(=O)c2ccccc2)C1 (centres undefined)	none
Oc1cccc(O)c1O	pPAFAH inh 96 (no result: PAFAH1B3 FP inh, Pemphigus Ab inh, PAFAH1B2 inh, PAFAH2 FP inh, M18AAP inhibitor)
Cc1ccc(-c2n[nH]c(=S)n2/N=C/c2ccc(C)o2)cc1	none

Screens: PubChem BioAssay, several laboratories
